6 molecules from PubChem BioAssay (EPA / NIEHS) can be followed below.

Each structure is given as a SMILES string. The source made the active and inactive calls. How the source made its calls: active means hit-call score of the fitted dose curve at least 0.9, where 1 is the maximum; inactive means score below 0.9.

Test [1] in a line: CEETOX_H295R_ESTRONE: CeeTox H295R High-throughput Steroidogenesis Assay for Estrone (AID 2283441). The settings on record: actives raise or lower the signal. Put shortly: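 Estrone secreted into medium quantified by LC-MS/MS after dansyl chloride derivatization, following 48 h chemical exposure (0.1% DMSO final) of forskolin-prestimulated (10 uM, 48 h) H295R cells; gain or loss fitted against DMSO; MTT viability in same wells.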

A short description of test [2]: CEETOX_H295R_PROG: CeeTox H295R High-throughput Steroidogenesis Assay for Progesterone (PROG) (AID 2283442).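 On AC50: human H295R adrenal cells primed with 10 µM forskolin before dosing.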 The settings on record: actives raise or lower the signal. Put shortly: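 H295R adrenal cells prestimulated 48 h with 10 uM forskolin, then exposed 48 h to test chemical in 0.1% DMSO. Progesterone in medium quantified by HPLC-MS/MS after MTBE extraction; viability checked by MTT in same wells.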

Read-out in test [3]: Fatty acid synthase (Homo sapiens) (UniProt P49327)
Briefly: LTEA_HepaRG_FASN: Life Technologies and Expression Analysis (LTEA) Assay for Fatty Acid Synthase (FASN) using HepaRG (AID 2283448). The settings on record: mRNA level, 48 h; actives raise or lower the signal. The method in brief:
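Cells were plated, cultured 48 h, switched to serum-free induction medium, then dosed in duplicate (max 100 uM, half-log dilutions, 0.5% DMSO) for 48 h. RNA was then isolated and FASN quantified by qRT-PCR.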

Read-out in test [4]: Cyclin D2 (CCND2), CCND2 (gene 894)
Briefly: LTEA_HepaRG_CCND2: Life Technologies and Expression Analysis (LTEA) Assay for Cyclin D2 (CCND2) using HepaRG (AID 2283449). As to conditions: mRNA level, 48 h; actives raise or lower the signal. Put shortly: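 CCND2 transcript levels, quantified by qRT-PCR and normalised to three housekeeping genes, were fitted bidirectionally against 0.5% DMSO. HepaRG cultures were dosed 48 h in duplicate with an 8-point half-log series up to 100 uM.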

Read-out in test [5]: Cyclin Dependent Kinase Inhibitor 1A (CDKN1A), CDKN1A (gene 1026)
Put plainly: LTEA_HepaRG_CDKN1A: Life Technologies and Expression Analysis (LTEA) Assay for Cyclin Dependent Kinase Inhibitor 1A (CDKN1A) using HepaRG (AID 2283450). The settings on record: mRNA level, 48 h; actives raise or lower the signal. Put shortly: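 Differentiated HepaRG cells in serum-free induction medium, exposed 48 h in duplicate to eight half-log concentrations up to 100 uM in 0.5% DMSO. mRNA measured by TaqMan qRT-PCR, normalized to ACTB, GAPDH, POLR2A; bidirectional fit versus DMSO.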

Read-out in test [6]: Cyclin D1 (CCND1), CCND1 (gene 595)
Briefly: LTEA_HepaRG_CCND1: Life Technologies and Expression Analysis (LTEA) Assay for Cyclin D1 (CCND1) using HepaRG (AID 2283451).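 On AC50: TaqMan qRT-PCR transcript level normalised to ACTB GAPDH and POLR2A housekeeping genes.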 The settings on record: mRNA level, 48 h; actives raise or lower the signal. Put shortly: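 Differentiated HepaRG cells exposed 48 h in serum-free induction medium to eight half-log concentrations from 100 uM top, 0.5% DMSO, duplicates. CCND1 mRNA measured by Fluidigm TaqMan qRT-PCR, normalised to ACTB, GAPDH, POLR2A; bidirectional fit.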

Read-out in test [7]: catalase (CAT), CAT (gene 847)
Put plainly: LTEA_HepaRG_CAT: Life Technologies and Expression Analysis (LTEA) Assay for catalase (CAT) using HepaRG (AID 2283452). The settings on record: mRNA level, 48 h; actives raise or lower the signal. The method in brief: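 Expression of CAT was quantified by TaqMan qRT-PCR with ACTB/GAPDH/POLR2A normalization after 48 h chemical exposure of HepaRG. Eight-point half-log series, top 100 uM, in 0.5% DMSO; gain or loss fitted against vehicle.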

Read-out in test [8]: flavin-containing dimethylaniline monooxygenases 3 (FMO3), FMO3 (gene 2328)
Put plainly: LTEA_HepaRG_FMO3: Life Technologies and Expression Analysis (LTEA) Assay for flavin-containing dimethylaniline monooxygenases 3 (FMO3) using HepaRG (AID 2283453). As to conditions: mRNA level, 48 h; actives raise or lower the signal. The method in brief: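 FMO3 transcript quantified by TaqMan qRT-PCR against three housekeeping genes after 48 h chemical exposure of HepaRG cells. Eight-point half-log series, top 100 uM, 0.5% DMSO vehicle; phenobarbital 1mM induction control; up- or down-regulation fitted.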

Read-out in test [9]: CFLAR gene, CFLAR (gene 8837)
Briefly: LTEA_HepaRG_CFLAR: Life Technologies and Expression Analysis (LTEA) Assay for CFLAR gene using HepaRG (AID 2283455). As to conditions: mRNA level, 48 h; actives raise or lower the signal. The method in brief:
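Transcript level by qRT-PCR (normalized to ACTB, GAPDH and POLR2A) after 48 h chemical exposure of HepaRG cells, top concentration 100 uM with half-log steps, 0.5% DMSO vehicle, duplicates; fitted bidirectionally against DMSO baseline.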

Read-out in test [10]: Forkhead box O1 (FOXO1), FOXO1 (gene 2308)
Put plainly: LTEA_HepaRG_FOXO1: Life Technologies and Expression Analysis (LTEA) Assay for Forkhead box O1 (FOXO1) using HepaRG (AID 2283456). As to conditions: mRNA level, 48 h; actives raise or lower the signal. Put shortly: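 FOXO1 transcript quantified by qRT-PCR after 48 h chemical exposure (top 100 uM, half-log steps, 0.5% DMSO) of HepaRG cells, housekeeping-normalized (ACTB/GAPDH/POLR2A). Changes fitted in both directions relative to vehicle.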

Read-out in test [11]: growth arrest and DNA damage 45 (GADD45A), GADD45A (gene 1647)
Put plainly: LTEA_HepaRG_GADD45A: Life Technologies and Expression Analysis (LTEA) Assay for growth arrest and DNA damage 45 (GADD45A) using HepaRG (AID 2283458). The settings on record: mRNA level, 48 h; actives raise or lower the signal. The method in brief:
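Transcript induction or loss, quantified by TaqMan qRT-PCR against three housekeeping genes, is the read-out. HepaRG cells received chemicals for 48 h across eight half-log concentrations from 100 uM in 0.5% DMSO; gain and loss fitted relative to DMSO.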

Read-out in test [12]: Forkhead box O3 (FOXO3), FOXO3 (gene 2309)
Put plainly: LTEA_HepaRG_FOXO3: Life Technologies and Expression Analysis (LTEA) Assay for Forkhead box O3 (FOXO3) using HepaRG (AID 2283459). The settings on record: mRNA level, 48 h; actives raise or lower the signal. Put shortly:
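FOXO3 transcript measured by qRT-PCR (normalized to ACTB, GAPDH, POLR2A) after 48 h exposure of HepaRG cells in serum-free induction medium. Duplicates, eight half-log concentrations up to 100 uM, 0.5% DMSO; gain or loss fitted against DMSO.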

Read-out in test [13]: ABC Transporter (ABCB1), ABCB1 (gene 5243)
Briefly: LTEA_HepaRG_ABCB1: Life Technologies and Expression Analysis (LTEA) Assay for ABC Transporter (ABCB1) using HepaRG (AID 2283460). The settings on record: mRNA level, 48 h; actives raise or lower the signal. The method in brief: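 ABCB1 transcript level measured by TaqMan qRT-PCR against three housekeeping genes after 48 h chemical exposure of differentiated HepaRG cells. Top concentration 100 uM, half-log steps, eight points, 0.5% DMSO vehicle; bidirectional fit relative to DMSO.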

Read-out in test [14]: growth arrest and DNA damage 45 (GADD45B), GADD45B (gene 4616)
Briefly: LTEA_HepaRG_GADD45B: Life Technologies and Expression Analysis (LTEA) Assay for growth arrest and DNA damage 45 (GADD45B) using HepaRG (AID 2283461). The settings on record: mRNA level, 48 h; actives raise or lower the signal. The method in brief: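 Differentiated human HepaRG cells in serum-free induction medium exposed 48 h in duplicate to eight concentrations, top 100 uM, half-log steps, 0.5% DMSO. GADD45B mRNA by TaqMan qRT-PCR, normalized to ACTB, GAPDH, POLR2A; bidirectional fit versus DMSO.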

Read-out in test [15]: ABC Transporter (ABCB11), ABCB11 (gene 8647)
Briefly: LTEA_HepaRG_ABCB11: Life Technologies and Expression Analysis (LTEA) Assay for ABC Transporter (ABCB11) using HepaRG (AID 2283463). As to conditions: mRNA level, 48 h; actives raise or lower the signal. The method in brief:
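ABCB11 transcript levels quantified by TaqMan qRT-PCR against three housekeeping genes after 48 h chemical exposure of HepaRG cultures. Concentrations up to 100 uM in half-log steps, 0.5% DMSO vehicle; both induction and suppression scored.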

Read-out in test [16]: Broad substrate specificity ATP-binding cassette transporter ABCG2 (Homo sapiens) (UniProt Q9UNQ0)
Briefly: LTEA_HepaRG_ABCG2: Life Technologies and Expression Analysis (LTEA) Assay for ABC Transporter (ABCG2) using HepaRG (AID 2283465). The settings on record: mRNA level, 48 h; actives raise or lower the signal. The method in brief: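 ABCG2 transcript was quantified by TaqMan qRT-PCR against three housekeeping genes in HepaRG cells. Cells were treated in duplicate for 48 h across an 8-point half-log series up to 100 uM, with 0.5% DMSO vehicle. Gain or loss versus DMSO was fit.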

Read-out in test [17]: ATP-citrate lyase (ACLY), ACLY (gene 47)
Put plainly: LTEA_HepaRG_ACLY: Life Technologies and Expression Analysis (LTEA) Assay for ATP-citrate lyase (ACLY) using HepaRG (AID 2283466). The settings on record: mRNA level, 48 h; actives raise or lower the signal. Put shortly: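 ACLY mRNA quantified by qRT-PCR on Fluidigm arrays against three housekeeping genes, after 48 h chemical treatment of HepaRG cells (top concentration 100 uM, half-log steps, 0.5% DMSO vehicle). Up- or down-regulation fitted relative to DMSO.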

Read-out in test [18]: Peroxisomal acyl-coenzyme A oxidase 1 (ACOX1) gene, ACOX1 (gene 51)
Briefly: LTEA_HepaRG_ACOX1: Life Technologies and Expression Analysis (LTEA) Assay for Peroxisomal acyl-coenzyme A oxidase 1 (ACOX1) gene using HepaRG (AID 2283467). As to conditions: mRNA level, 48 h; actives raise or lower the signal. The method in brief:
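ACOX1 transcript levels were quantified by TaqMan qRT-PCR against three housekeeping genes after 48 h chemical exposure of differentiated human HepaRG cells. Exposure used eight half-log steps topping at 100 uM, 0.5% DMSO vehicle, in duplicate. Bidirectional curve fits were made relative to DMSO.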

Read-out in test [19]: Alkaline Phosphatase, Placental (ALPP) gene, ALPP (gene 250)
Briefly: LTEA_HepaRG_ALPP: Life Technologies and Expression Analysis (LTEA) Assay for Alkaline Phosphatase, Placental (ALPP) gene using HepaRG (AID 2283468). The settings on record: mRNA level, 48 h; actives raise or lower the signal. The method in brief:
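HepaRG cells plated 48 h, then exposed in duplicate for 48 h in serum-free induction medium to 8-point half-log series from 100 uM in 0.5% DMSO. ALPP mRNA by TaqMan qRT-PCR, normalized to ACTB/GAPDH/POLR2A; bidirectional fit versus DMSO.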

Test [20] in a line: CEETOX_H295R_TESTO: CeeTox H295R High-throughput Steroidogenesis Assay for Testosterone (TESTO) (AID 2283457).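 Further: cells exposed to chemicals for 48 h before medium collection.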 As to conditions: actives raise or lower the signal. The method in brief: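 H295R adrenal cells, passage ≤10, exposed to chemicals for 48 h. Testosterone in medium measured by MTBE extraction and HPLC-MS/MS against a 7-point standard curve. Bidirectional fit versus DMSO; MTT viability checked in the same wells.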

Chain of Broad substrate specificity ATP-binding cassette transporter ABCG2 (Homo sapiens) (Q9UNQ0 whole entry, looked up): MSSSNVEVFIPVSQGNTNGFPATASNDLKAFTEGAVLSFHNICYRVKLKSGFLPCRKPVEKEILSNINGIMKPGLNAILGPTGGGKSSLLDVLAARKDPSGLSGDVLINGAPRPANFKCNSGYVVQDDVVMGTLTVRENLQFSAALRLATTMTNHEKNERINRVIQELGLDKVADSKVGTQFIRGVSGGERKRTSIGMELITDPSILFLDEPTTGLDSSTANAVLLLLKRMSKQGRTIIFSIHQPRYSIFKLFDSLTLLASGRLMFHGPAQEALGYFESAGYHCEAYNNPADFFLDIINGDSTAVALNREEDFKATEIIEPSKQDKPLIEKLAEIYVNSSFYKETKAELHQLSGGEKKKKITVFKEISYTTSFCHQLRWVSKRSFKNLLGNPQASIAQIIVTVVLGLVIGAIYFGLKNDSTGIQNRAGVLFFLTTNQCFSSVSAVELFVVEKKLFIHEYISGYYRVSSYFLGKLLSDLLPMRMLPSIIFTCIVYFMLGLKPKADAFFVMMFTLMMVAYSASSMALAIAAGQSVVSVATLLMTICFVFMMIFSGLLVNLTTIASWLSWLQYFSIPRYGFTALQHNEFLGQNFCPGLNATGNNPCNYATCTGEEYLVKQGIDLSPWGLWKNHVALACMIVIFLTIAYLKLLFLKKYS
Chain of Fatty acid synthase (Homo sapiens) (P49327 whole entry, looked up): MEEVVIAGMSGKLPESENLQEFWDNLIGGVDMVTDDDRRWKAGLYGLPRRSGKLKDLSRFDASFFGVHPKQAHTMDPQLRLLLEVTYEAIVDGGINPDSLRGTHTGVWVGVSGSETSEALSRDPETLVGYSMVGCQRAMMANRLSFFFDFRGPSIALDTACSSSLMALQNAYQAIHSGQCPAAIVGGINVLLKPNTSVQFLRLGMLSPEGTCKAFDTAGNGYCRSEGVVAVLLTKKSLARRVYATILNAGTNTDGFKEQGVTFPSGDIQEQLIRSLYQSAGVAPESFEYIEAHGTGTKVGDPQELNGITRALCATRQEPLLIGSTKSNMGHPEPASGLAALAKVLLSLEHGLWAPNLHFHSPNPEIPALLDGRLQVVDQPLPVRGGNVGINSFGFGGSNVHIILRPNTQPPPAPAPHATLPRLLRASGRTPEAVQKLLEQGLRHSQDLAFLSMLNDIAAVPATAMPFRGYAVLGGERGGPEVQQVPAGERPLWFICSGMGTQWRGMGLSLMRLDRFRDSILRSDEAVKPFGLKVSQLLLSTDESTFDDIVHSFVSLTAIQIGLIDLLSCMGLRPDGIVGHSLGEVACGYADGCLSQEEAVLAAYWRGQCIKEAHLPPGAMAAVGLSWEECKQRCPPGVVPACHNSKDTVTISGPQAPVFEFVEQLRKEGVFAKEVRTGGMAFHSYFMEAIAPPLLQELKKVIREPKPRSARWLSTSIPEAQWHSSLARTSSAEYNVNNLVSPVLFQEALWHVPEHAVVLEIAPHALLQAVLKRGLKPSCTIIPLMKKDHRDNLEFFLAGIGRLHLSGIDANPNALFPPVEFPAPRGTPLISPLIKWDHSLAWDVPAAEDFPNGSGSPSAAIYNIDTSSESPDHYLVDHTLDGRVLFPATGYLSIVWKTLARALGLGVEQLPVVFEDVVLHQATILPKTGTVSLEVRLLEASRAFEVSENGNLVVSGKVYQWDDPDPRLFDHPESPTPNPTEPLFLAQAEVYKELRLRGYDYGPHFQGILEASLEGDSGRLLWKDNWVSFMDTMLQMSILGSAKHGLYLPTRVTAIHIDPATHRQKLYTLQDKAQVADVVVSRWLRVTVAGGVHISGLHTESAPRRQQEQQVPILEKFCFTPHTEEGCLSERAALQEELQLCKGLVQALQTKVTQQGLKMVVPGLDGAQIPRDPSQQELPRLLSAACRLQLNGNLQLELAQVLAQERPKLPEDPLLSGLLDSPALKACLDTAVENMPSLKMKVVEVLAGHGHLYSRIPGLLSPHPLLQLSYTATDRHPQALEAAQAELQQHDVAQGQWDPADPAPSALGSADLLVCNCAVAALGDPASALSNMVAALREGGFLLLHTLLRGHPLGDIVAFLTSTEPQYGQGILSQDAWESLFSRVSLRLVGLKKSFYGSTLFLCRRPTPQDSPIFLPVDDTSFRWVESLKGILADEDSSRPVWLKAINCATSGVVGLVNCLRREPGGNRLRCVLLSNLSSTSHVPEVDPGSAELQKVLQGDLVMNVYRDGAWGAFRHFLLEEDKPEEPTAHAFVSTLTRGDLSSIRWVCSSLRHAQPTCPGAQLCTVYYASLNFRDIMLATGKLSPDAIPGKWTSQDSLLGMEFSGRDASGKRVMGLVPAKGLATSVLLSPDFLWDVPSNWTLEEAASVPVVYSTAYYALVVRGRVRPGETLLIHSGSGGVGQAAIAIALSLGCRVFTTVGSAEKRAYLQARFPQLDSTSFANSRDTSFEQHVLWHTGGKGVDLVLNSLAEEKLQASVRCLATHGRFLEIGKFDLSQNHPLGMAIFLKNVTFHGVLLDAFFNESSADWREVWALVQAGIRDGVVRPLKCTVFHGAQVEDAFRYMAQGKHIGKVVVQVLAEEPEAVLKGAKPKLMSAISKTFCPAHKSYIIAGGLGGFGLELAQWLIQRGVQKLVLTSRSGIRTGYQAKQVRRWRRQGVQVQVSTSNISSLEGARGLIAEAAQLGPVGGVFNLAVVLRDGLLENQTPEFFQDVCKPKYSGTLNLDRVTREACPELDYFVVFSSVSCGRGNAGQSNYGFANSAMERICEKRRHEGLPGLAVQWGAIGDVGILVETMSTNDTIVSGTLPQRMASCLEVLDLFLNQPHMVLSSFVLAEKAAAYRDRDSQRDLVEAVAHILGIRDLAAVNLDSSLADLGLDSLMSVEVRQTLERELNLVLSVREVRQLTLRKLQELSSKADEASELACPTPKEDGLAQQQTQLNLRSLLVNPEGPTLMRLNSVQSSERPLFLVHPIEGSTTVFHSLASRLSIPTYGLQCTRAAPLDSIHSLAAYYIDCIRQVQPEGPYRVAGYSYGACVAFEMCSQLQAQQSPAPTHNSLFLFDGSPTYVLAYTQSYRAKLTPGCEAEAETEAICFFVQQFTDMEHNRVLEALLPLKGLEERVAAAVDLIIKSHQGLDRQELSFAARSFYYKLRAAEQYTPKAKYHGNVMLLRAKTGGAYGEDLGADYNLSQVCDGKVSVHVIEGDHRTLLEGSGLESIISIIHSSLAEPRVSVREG

As to `C=CC(=O)N(C)C`, the molecule was classed as inactive in test [1] and in test [2].

For the molecule `CCCCCCCCC(=O)NCc1ccc(O)c(OC)c1`, the result in test [1] and in test [2] was inactive.

As to `NNC(=S)NN`, the result in test [1] was inactive. Also, the concentration at half-maximal activity (AC50) in [2] is 50 µM (active).

With `C[C@]12CCC(=O)C[C@@H]1CC[C@@H]1[C@@H]2CC[C@]2(C)[C@@H](O)CC[C@@H]12`, the AC50 is 1.08 µM (active) in test [2], 0.00162 µM (active) in test [11] and 50 µM (active) in test [15]. Besides, the result in [3], in test [4], in test [5], in [6], in test [7] and in [8] was inactive. For the same molecule, the molecule was classed as inactive in test [9], in test [10], in test [12], in test [13], in [14] and in [16]. The result in [17], in test [18] and in [19] was inactive.

`CC12CC1(C)C(=O)N(c1cc(Cl)cc(Cl)c1)C2=O` (stereo not given): the call in test [2], in test [4], in [5], in [6], in [7] and in test [8] was inactive. Also, the outcome in test [9], in test [10], in [12], in test [14], in test [16] and in test [17] was inactive. Further, the molecule was called inactive in test [19]. Further, the half-maximal activity concentration (AC50) in test [3] is 5.61 µM (active); in test [20], 25.4 µM (active); in test [13], 8.58 µM (active); in [15] it was 6.92 µM (active); in test [18] it was 13.1 µM (active).

For `C[C@@H]1C[C@@H]([C@H](O)CC2CC(=O)NC(=O)C2)C(=O)[C@@H](C)C1`, the result in test [2], in test [4] and in test [10] was inactive. In addition, the concentration at half-maximal activity (AC50) in [3] is 4.28 µM (active); in [5] it was 13.2 µM (active); in test [6], 3.34 µM (active); in test [7], 12.4 µM (active); in test [8], 25.9 µM (active); in test [9] it was 13.4 µM (active). Moreover, the AC50 in [11] is 50 µM (active); in [12] it was 34.3 µM (active); in test [13] it was 83.5 µM (active); in test [14], 22.3 µM (active); in test [15], 4.26 µM (active); in test [16], 10.4 µM (active). Besides, the concentration at half-maximal activity (AC50) in [17] is 9.23 µM (active); in [18] it was 50 µM (active); in test [19], 73.8 µM (active).

Usually AC50 stands for the concentration giving half of the maximal activity seen.
